Values without a mark were called inactive. Results filed as inconclusive are left out. A call without a number means that no potency is given here. The source made the active and inactive calls. Unless noted, calls follow the shape of the dose curve; as a rule, active = well fitted curve in the direction sought with a large enough effect; inconclusive = small, poorly fitted or top-dose-only effect, or another doubt; inactive = no such curve, though single readings can be large; an effect the other way counts as inactive or inconclusive.
How the values were obtained:
[1] = Cell Viability - Mesenchymal (AID 546); details: mesenchymal cells viability, qHTS; activity change, negative = cytotoxicity: at 91.7 µM (top of the series);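 also: cells exposed to compound for 40 hours before reading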
Procedure, shortened: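 Human renal mesenchymal cells (glomerulus-derived), 1000 cells/well, 5 hr 37 °C pre-incubation; compound 40 hr, 37 °C; CellTiter-Glo, 20 min RT; luminescence; AC50 via Hill equation.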

[2] = Cellular Toxicity (caspase-3) HepG2 (AID 654);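 also: cells exposed to compound for 16 hours before reading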
Procedure, shortened: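 Concentration-response AC50 values reflect caspase-3/7 induction in HepG2 cells after 16 hours of compound exposure, quantified by luminescence from liberated aminoluciferin and referenced to 100 uM tamoxifen as full stimulation.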

[3] = Cellular Toxicity (caspase-3) Jurkat (AID 655);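 also: cells exposed to compound for 16 h at 37 °C before reading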; also: potency is read from the fitted curve at half-maximal effect
Procedure, shortened: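 qHTS in human Jurkat T-cell leukemia line: 16 hr compound treatment at 37 °C, caspase-3/7 activity measured by Caspase-Glo luminescence. AC50 derived from Hill equation.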

[4] = Cellular Toxicity (caspase-3) SHSY5Y (AID 657); also: potency is read from the fitted curve at half-maximal effect
Procedure, shortened: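 Readout: caspase-cleaved peptide-aminoluciferin substrate driving luciferase light in SH-SY5Y neuroblastoma cells after 16 h treatment. Response normalized to DMSO and 10 uM staurosporine controls.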

[5] = Cellular Toxicity (caspase-3) BJ (AID 658)
Procedure, shortened: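 qHTS, BJ fibroblasts, 1000 cells/well; 5 hr preincubation, 16 hr compound, 37 °C; Caspase-Glo 3/7 reagent, 1 hr RT; luminescence. DMSO = 0%, 10 uM staurosporine = 100%. Hill-equation AC50.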

[6] = Cellular Toxicity (caspase-3) MRC-5 (AID 659); details: Potency: caspase-3 activation
Procedure, shortened: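 MRC-5 fibroblasts, 1500/well; 16 h cpd, 37 °C; Caspase-Glo 3/7, 1 h RT; lumi read. Norm: DMSO = 0%, 10 uM staurosporine = 100%. Hill-fit AC50 from qHTS conc-response.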

[7] = Cellular Toxicity (caspase-3) Mesangial (AID 660);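 also: combined caspase 3 and 7 activity read by Caspase-Glo luminescence; cells exposed to compound for 16 h before the caspase read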
Procedure, shortened: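 AC50 values come from Hill-equation fits of caspase 3/7 activation, measured as Caspase-Glo luminescence in human glomerular mesangial cells exposed to compound for 16 h at 37 °C; 100% set by 100 uM tamoxifen.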

[8] = Cellular Toxicity (caspase-3) SK-N-SH (AID 661); also: potency is read from the fitted curve at half-maximal effect
Procedure, shortened: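 Apoptosis readout in SK-N-SH neuroblastoma: Caspase-Glo 3/7 luminescence following 16 hr treatment in complete culture medium. Normalization used DMSO and 10 uM staurosporine controls.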

[9] = Cellular Toxicity (caspase-3) H-4-II-E (AID 663); details: Potency: caspase-3 activation; also: potency is read from the fitted curve at half-maximal effect;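 as to caspase-3 activation: cells exposed to compound for 16 hr before readout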
Procedure, shortened: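 H-4-II-E rat hepatoma, 1500 cells/well, 5 hr settle at 37 °C; compound 16 hr, 37 °C, complete medium; Caspase-Glo 3/7, 20 min RT; luminescence. DMSO = 0%, 100 uM tamoxifen = 100%; Hill-equation AC50.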

[10] = molecular target: 3',5'-cyclic-AMP phosphodiesterase 4B (Homo sapiens) (UniProt Q07343); assay: qHTS Assay for Inhibitors of PDE-IV (AID 607; active = well fitted activation curve with a large enough effect in the main read-out, with a control signal flat, not every such curve was filed as active)
Procedure, shortened: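 The readout is membrane depolarisation from a cAMP-sensing CNG channel, detected with a potential dye at ex 535/em 590. Cells were HEK293-derived (endogenous PDE-IV) at 1000 cells/well, titrated up to 22.9 uM final.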

Chain of 3',5'-cyclic-AMP phosphodiesterase 4B (Homo sapiens) (Q07343 whole entry, looked up): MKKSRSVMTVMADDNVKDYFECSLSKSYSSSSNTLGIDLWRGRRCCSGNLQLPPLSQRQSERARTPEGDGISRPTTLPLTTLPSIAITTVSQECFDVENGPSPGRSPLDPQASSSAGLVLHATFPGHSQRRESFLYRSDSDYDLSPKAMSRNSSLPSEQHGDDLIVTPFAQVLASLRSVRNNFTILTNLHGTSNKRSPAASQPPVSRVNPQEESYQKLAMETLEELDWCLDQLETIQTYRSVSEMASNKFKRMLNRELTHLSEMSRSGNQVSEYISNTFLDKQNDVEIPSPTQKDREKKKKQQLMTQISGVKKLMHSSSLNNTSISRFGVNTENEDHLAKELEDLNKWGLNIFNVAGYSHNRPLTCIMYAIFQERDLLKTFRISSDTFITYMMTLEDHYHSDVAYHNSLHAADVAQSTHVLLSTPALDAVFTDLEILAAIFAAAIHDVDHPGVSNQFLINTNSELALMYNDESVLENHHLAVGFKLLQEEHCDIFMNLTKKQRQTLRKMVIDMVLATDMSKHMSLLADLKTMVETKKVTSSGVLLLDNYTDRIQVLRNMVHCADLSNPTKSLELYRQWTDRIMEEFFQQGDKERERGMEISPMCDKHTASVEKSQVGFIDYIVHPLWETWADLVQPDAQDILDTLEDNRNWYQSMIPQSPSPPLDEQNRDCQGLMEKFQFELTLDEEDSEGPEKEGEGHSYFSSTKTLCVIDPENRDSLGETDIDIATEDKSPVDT

Nc1ccc(C(=O)O)cc1
activity change, negative = cytotoxicity [1]: -3.72%
Potency [2]: inactive
Potency [3]: inactive
Potency [4]: inactive
outcome [5]: inactive
Potency [6]: inactive
outcome [7]: inactive
Potency [8]: inactive
Potency [9]: inactive

CN1CCN(C(c2ccccc2)c2ccccc2)CC1
outcome [10]: inactive

O=C1c2ccccc2C(=O)C1c1ccccc1
outcome [10]: inactive

CC(C)N=C(N)/N=C(\N)Nc1ccc(Cl)cc1
outcome [10]: inactive

CC(C)COC(=O)OCN1C(=O)CN(CCN2CC(=O)N(COC(=O)OCC(C)C)C(=O)C2)CC1=O
outcome [10]: inactive

COC1=CC(=O)C[C@@H](C)[C@]12Oc1c(Cl)c(OC)cc(OC)c1C2=O
activity change, negative = cytotoxicity [1]: -20.5%
Potency [2]: inactive
Potency [3]: inactive
Potency [4]: inactive
outcome [5]: inactive
Potency [6]: inactive
outcome [7]: inactive
Potency [8]: inactive
Potency [9]: inactive

C[N+]1(CCCCC[N+]2(C)CCCC2)CCCC1
outcome [10]: inactive

CCCCOc1ccc(OCCCN2CCOCC2)cc1
outcome [10]: inactive

Cc1cc(=O)n(-c2ccccc2)n1C
outcome [10]: inactive

CCOC(=O)n1ccn(C)c1=S
outcome [10]: inactive

O=C(OCCOCCO)c1ccccc1Nc1cccc(C(F)(F)F)c1
outcome [10]: inactive

CC(=O)N(O)CCCCCNC(=O)CCC(=O)N(O)CCCCCNC(=O)CCC(=O)N(O)CCCCCN
outcome [10]: inactive

O=C(COc1ccc(Cl)cc1)N1CCN(Cc2ccc3c(c2)OCO3)CC1
outcome [10]: inactive

Cc1ccnc(NS(=O)(=O)c2ccc(N)cc2)n1
outcome [10]: inactive

O=C(O)c1cc2cc(Cc3cccnc3)ccc2o1
outcome [10]: inactive

COc1cccc2c1C(=O)c1c(O)c3c(c(O)c1C2=O)C[C@@](O)(C(=O)CO)C[C@@H]3O[C@H]1C[C@H](N)[C@H](O)[C@H](C)O1
Potency [3]: 20 nM (active)
Potency [4]: 15.8 nM (active)
outcome [5]: inactive
Potency [6]: inactive
outcome [7]: inactive
Potency [8]: 251 nM (active)
Potency [9]: 31600 nM (active)
